Assay [1] in a line: qHTS assay to identify small molecule antagonists of the estrogen related receptor (ERR) signaling pathway from Tox21 library - cell viability counter screen (AID 1224834). Also: nearly all actives have a fitted effect of over 30% in size. The gist of the method: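 Multiplexed viability counter screen in ERR cells: 17.5 h compound exposure at 37 C, CellTiter-Fluor added, 30 min at 37 C/5% CO2, fluorescence read.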
The target of assay [2] is Luciferin 4-monooxygenase (Photinus pyralis) (UniProt P08659). Description: qHTS assay to identify small molecule inhibitors of firefly luciferase (AID 1224835). Also: nearly all actives have a fitted effect of over 25% in size. Also: potency is read from the fitted curve at half-maximal effect. The gist of the method:
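Inhibition of purified Photinus luciferase is measured by luminescence. Substrate levels (D-luciferin, ATP) sit at their KM values. Each compound is tested in a concentration series.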

The nature of assay [3]: qHTS assay to identify small molecule agonists of the constitutive androstane receptor (CAR) signaling pathway - cell viability counter screen (AID 1224836). Also: nearly all actives have a fitted effect of over 45% in size. An outline of the steps:
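HepG2 cells stably carrying hCAR and a CYP2B6-2.2kb reporter were plated 4 h, then given compounds at 15 concentrations plus PK11195 (final 0.75 uM). After 23 h at 37 C, viability was read by CellTiter-Fluor fluorescence.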

The nature of assay [4]: qHTS assay to identify small molecule antagonists of the constitutive androstane receptor (CAR) signaling pathway - cell viability counter screen (AID 1224837). Also: nearly all actives have a fitted effect of over 45% in size. The gist of the method: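 Read-out: CellTiter-Fluor fluorescence after 23 hr at 37 C/5% CO2. Cells: HepG2 double-stable for hCAR and CYP2B6-2.2kb. Compounds tested at 15 concentrations in the presence of CITCO, final concentration 50 nM.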

The target of assay [5] is Nuclear receptor subfamily 1 group I member 3 (Homo sapiens) (UniProt Q14994). Put plainly: qHTS assay to identify small molecule antagonists of the constitutive androstane receptor (CAR) signaling pathway (AID 1224838). Also: nearly all actives have a fitted effect of over 40% in size. An outline of the steps:
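Read-out: ONE-Glo luciferase luminescence after 30 min at room temperature. HepG2-CYP2B6-hCAR double-stable cells, compounds in 15-point titration plus 50 nM CITCO final, 24 h at 37 C/5% CO2.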

For assay [6] the target is unchanged. Put plainly: qHTS assay to identify small molecule agonists of the constitutive androstane receptor (CAR) signaling pathway (AID 1224839). Also: nearly all actives have a fitted effect of over 15% in size. Also: potency is read from the fitted curve at half-maximal effect.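 As to activation: HepG2 cells stably carrying human CAR and a CYP2B6 luciferase reporter.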 An outline of the steps:
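HepG2 cells stably expressing hCAR and a CYP2B6-2.2kb luciferase reporter were treated with compounds at 15 concentrations plus 0.75 uM PK11195 (final) for 24 h at 37 C; luminescence was read after ONE-Glo addition.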

Assay [7] in a line: qHTS assay to identify small molecule antagonists of the estrogen related receptor signaling pathway with the pleiotropic PPARgamma coactivator (PGC) from Tox21 10K library (AID 1224841; call rule not given here; also: actives are mostly falling curves and most rising ones were filed inactive; nearly all actives have a fitted effect of over 50% in size; also: potency is read from the fitted curve at half-maximal effect). The gist of the method:
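Luminescence read-out (One-Glo luciferase reagent, 30 min at room temperature) from PGC/ERR cells exposed to DMSO-dissolved test compounds for 18 h at 37 C; cells, 2,000 per well, had been preincubated 6 h before compound transfer.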

Assay [8] in a line: qHTS assay to identify small molecule agonists of the estrogen related receptor signaling pathway with the pleiotropic PPARgamma coactivator (PGC) from Tox21 10K library (AID 1224842). Also: nearly all actives have a fitted effect of over 15% in size. An outline of the steps:
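Luminescence from One-Glo (30 min, room temperature) measured after PGC/ERR cells had 18 h at 37 C with pinned compound (23 nL in DMSO). Cells had been seeded at 2,000 per well and pre-incubated 6 h.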

The nature of assay [9]: qHTS assay to identify small molecule agonists of the hypoxia (HIF-1) signaling pathway - cell viability counter screen (AID 1224844; calls by dose curve; also: nearly all actives have a fitted effect of over 50% in size). An outline of the steps:
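CellTiter-Glo luminescence read-out, 30 min RT, taken in the same wells as the beta-lactamase HRE reporter assay; HRE-bla ME-180 cells, 0.5% dialyzed FBS, 17 hr compound treatment at 37C, 5% CO2.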

Assay [10] can be described thus: qHTS assay to identify small molecule agonists of H2AX (AID 1224845; active = well fitted activation curve with a large enough effect in the signal ratio in the repeat runs, not every such curve was filed as active; the % refers to the signal ratio). An outline of the steps: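 Phospho-H2AX Ser139 measured by HTRF (ex 320 nm; em 665 and 620 nm) after 24 hr antibody incubation. Compounds, 15 concentrations, 0.76% DMSO, were applied to CHO-K1 cells for 3hr at 37C before lysis.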
Assay [11] can be described thus: qHTS assay to identify small molecule agonists of the hypoxia (HIF-1) signaling pathway (AID 1224846; active = well fitted activation curve with a large enough effect in the signal ratio in the repeat runs, not every such curve was filed as active; the % refers to the signal ratio). An outline of the steps:
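Beta-lactamase FRET read-out (CCF4-AM substrate) from ME-180 cells carrying an HRE-driven bla reporter, after 17 hrs compound exposure at 37C/5% CO2. Cells were seeded at 2,000 per well in 0.5% dialyzed FBS medium and preincubated 5 hrs.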

A short description of assay [12]: qHTS assay to identify small molecule agonists of H2AX - cell viability counter screen (AID 1224847; calls by dose curve; also: top concentration of the series differs between compounds; nearly all actives have a fitted effect of over 30% in size). The gist of the method:
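Wild-type CHO-K1 cells (10% FBS medium) were plated overnight at 37C, exposed to compounds at 15 concentrations for 3 hr at 37C (0.76% DMSO final), and viability was read as CellTiter-Glo luminescence after 30 min at room temperature.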

Assay [13] is described as follows: qHTS assay to identify small molecule antagonists of the estrogen related receptor (ERR) signaling pathway from Tox21 library (AID 1224848). Also: nearly all actives have a fitted effect of over 50% in size. The gist of the method: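 ERR cell line, 2,000 cells/well. 6 h settle, then compound (DMSO) added; 18 h at 37 C; ONE-Glo luminescence after 30 min RT.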
The nature of assay [14]: qHTS assay to identify small molecule agonists of the estrogen related receptor (ERR) signaling pathway from Tox21 library (AID 1224849; calls by dose curve; also: nearly all actives have a fitted effect of over 15% in size). To be noted: ERR reporter cell line, ONE-Glo luciferase, 18 h; at 92.4 µM (top of the series) unless noted. An outline of the steps: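 Luminescence readout (ONE-Glo, 30 min RT) after 18 h compound exposure at 37 C of NTP-supplied ERR reporter cells; cells were plated 6 h before compound addition by pin tool.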

Assay [15] is described as follows: qHTS RealTime-Glo MT Cell Viability Assay in HepG2 cells - 24 hour (AID 1224867). Also: nearly all actives have a fitted effect of over 50% in size. The gist of the method: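 Compound treatment began 5 h after plating HepG2 cells (600/well) with NanoLuc luciferase and prosubstrate. Plates stayed at 37 C for 40 h; luminescence was captured at six time points, 0 h through 40 h.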
The nature of assay [16]: qHTS RealTime-Glo MT Cell Viability Assay in HEK293 cells - 32 hour (AID 1224868). Also: nearly all actives have a fitted effect of over 50% in size. Also: potency is read from the fitted curve at half-maximal effect. The gist of the method: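 Quantitative high-throughput screen of the Tox21 10K library in HEK293: cells and RealTime-Glo reagents plated together, compound added at 5 h, luminescence monitored through 40 h at 37 C.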
Assay [17] can be described thus: A CellTox Green Cytotoxicity Assay to monitor cytotoxicity in HEK293 cells - 0 hour (AID 1224869). Also: nearly all actives have a fitted effect of over 50% in size. An outline of the steps: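 Read-out: fluorescence of a cell-impermeant cyanine dye staining DNA of dead cells, proportional to cytotoxicity. HEK293, 600 cells/well with reagent, compound (23 nL DMSO) added after 5 h; reads at 0, 8, 16, 24, 32, 40 h.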
The nature of assay [18]: qHTS RealTime-Glo MT Cell Viability Assay in HepG2 cells - 40 hour (AID 1224870). Also: nearly all actives have a fitted effect of over 50% in size. An outline of the steps:
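Real-time viability: cells seeded at 600 per well together with NanoLuc and cell-permeant prosubstrate, compounds added after 5 h incubation. Luminescence tracked at 0, 8, 16, 24, 32 and 40 h of exposure.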

The nature of assay [19]: qHTS assay to identify small molecule antagonists of the estrogen related receptor signaling pathway with the pleiotropic PPARgamma coactivator (PGC) from Tox21 10K library - cell viability counter screen (AID 1224840; active = well fitted cell-killing curve with a large enough effect in the repeat runs, not every such curve was filed as active; also: nearly all actives have a fitted effect of over 40% in size). The gist of the method: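 Fluorescence read-out of CellTiter-Fluor viability reagent, added after cells had been exposed to compound in DMSO for 17.5 h at 37 C; 30 min development at 37 C/5% CO2. Cells: PGC/ERR line, 2,000/well.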

Assay [20] has as its target Thyrotropin receptor (Homo sapiens) (UniProt P16473). Description: qHTS assay to identify small molecule agonists of the thyroid stimulating hormone receptor (TSHR) signaling pathway (AID 1224843; calls by dose curve; also: nearly all actives have a fitted effect of over 45% in size). The gist of the method: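 A cell-based cAMP HTRF format was run in TSHR-transfected HEK293 cells, 800 per well. Treatment: 30 min, room temperature. Detection: 1 h with labelled cAMP and anti-cAMP cryptate. Concentration-response over 15 points, three replicates.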

Molecules are shown by their SMILES. Values joined by “and” are separate entries in the source; they are usually repeats but may differ in a detail not shown here. Equal entries are not always repeated. A number with no mark means an inactive call. Results filed as inconclusive are left out. Active and inactive are the calls of the source. Unless noted, calls follow the shape of the dose curve; as a rule, active = well fitted curve in the direction sought with a large enough effect in the repeat runs; inconclusive = weak or mixed curves; inactive = no such curve, though single readings can be large; an effect the other way counts as inactive or inconclusive.
% is scaled to controls: 0 for no effect and ±100 for the full control effect.

Chain of Nuclear receptor subfamily 1 group I member 3 (Homo sapiens) (Q14994 whole entry, looked up): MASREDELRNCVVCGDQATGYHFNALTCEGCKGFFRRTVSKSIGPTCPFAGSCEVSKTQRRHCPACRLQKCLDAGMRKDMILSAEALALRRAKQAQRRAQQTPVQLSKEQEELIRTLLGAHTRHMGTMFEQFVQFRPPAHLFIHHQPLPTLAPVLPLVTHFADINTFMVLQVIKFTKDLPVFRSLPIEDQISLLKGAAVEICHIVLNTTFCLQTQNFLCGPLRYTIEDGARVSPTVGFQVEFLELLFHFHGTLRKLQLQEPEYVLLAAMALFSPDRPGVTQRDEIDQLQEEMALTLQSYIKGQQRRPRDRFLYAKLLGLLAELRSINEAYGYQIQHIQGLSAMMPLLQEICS
Chain of Luciferin 4-monooxygenase (Photinus pyralis) (P08659 whole entry, looked up): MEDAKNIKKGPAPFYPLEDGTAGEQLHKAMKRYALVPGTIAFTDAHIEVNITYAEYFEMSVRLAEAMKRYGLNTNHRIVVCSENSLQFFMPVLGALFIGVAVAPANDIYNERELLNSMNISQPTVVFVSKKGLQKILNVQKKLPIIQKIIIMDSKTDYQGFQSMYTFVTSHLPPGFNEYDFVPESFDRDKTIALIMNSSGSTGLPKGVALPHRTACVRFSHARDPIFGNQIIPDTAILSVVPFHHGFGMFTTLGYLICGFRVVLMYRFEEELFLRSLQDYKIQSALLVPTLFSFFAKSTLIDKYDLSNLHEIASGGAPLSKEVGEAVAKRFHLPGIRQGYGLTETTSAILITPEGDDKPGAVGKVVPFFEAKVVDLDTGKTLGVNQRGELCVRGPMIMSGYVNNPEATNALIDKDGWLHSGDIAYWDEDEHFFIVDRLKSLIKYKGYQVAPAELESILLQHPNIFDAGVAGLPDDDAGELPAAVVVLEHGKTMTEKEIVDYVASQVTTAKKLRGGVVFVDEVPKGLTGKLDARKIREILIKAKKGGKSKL
Chain of Thyrotropin receptor (Homo sapiens) (P16473 whole entry, looked up): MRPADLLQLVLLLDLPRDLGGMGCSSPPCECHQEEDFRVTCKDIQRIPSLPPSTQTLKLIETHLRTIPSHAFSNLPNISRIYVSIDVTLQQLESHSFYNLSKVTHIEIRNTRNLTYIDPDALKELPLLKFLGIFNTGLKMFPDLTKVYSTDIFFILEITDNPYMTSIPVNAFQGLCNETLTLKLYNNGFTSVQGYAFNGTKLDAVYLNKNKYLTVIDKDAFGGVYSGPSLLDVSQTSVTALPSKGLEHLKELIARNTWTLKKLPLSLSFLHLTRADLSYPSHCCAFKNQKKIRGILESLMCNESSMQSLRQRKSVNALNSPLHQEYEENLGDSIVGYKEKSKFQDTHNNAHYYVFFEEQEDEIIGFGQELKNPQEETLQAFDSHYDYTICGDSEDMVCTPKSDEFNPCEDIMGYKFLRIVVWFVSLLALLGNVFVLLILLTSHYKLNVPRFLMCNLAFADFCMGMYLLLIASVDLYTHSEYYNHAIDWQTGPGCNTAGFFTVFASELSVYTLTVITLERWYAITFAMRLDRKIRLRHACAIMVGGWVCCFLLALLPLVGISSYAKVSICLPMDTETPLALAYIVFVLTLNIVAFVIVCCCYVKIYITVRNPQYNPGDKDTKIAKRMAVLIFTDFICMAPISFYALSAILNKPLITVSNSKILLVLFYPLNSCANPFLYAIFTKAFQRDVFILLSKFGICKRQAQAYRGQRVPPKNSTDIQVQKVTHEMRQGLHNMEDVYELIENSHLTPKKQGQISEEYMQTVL

`ClC(Cl)(Br)Br`: the Potency entry in assay [1], in assay [2], in [3], in assay [4], in assay [5] and in assay [6] was “inactive” in each case. Besides, the Potency result in assay [7], in [9], in assay [12], in assay [13], in [15] and in assay [16] was “inactive” in each case. Moreover, the Potency entry in assay [17] and in [18] was “inactive” in each case. The call in assay [8], in assay [10] and in assay [11] was inactive. For the same compound, the activity change, positive = activation in assay [14] was 1.45%.

For `O=c1cc(-c2ccccc2)oc2ccccc12`, the Potency result in [1], in assay [3], in [4], in [19], in assay [9] and in assay [15] was “inactive” each time. Moreover, the Potency entry in assay [17] and in assay [18] was “inactive” each time. Also, the Potency in assay [2] was 7.97 µM (active) and 12.6 µM (active); in assay [6], 27.3 µM (active) and 21.6 µM (active); in assay [16], 15.5 µM (active) and 6.88 µM (active). Further, the outcome in assay [11] was inactive.

For the compound `CC1(C)C(O)C(C)(C)C1O` (stereo unspecified), the Potency result in [1], in [2], in assay [3], in assay [4], in assay [5] and in [19] was “inactive” in each case. The Potency result in assay [7], in assay [9], in [12], in assay [13], in [15] and in assay [16] was “inactive” each time. The Potency result in assay [17] and in assay [18] was “inactive” throughout. The outcome in assay [8], in assay [10] and in assay [11] was inactive. Also, the activity change, positive = activation in assay [14] was 1.44%.

As for `CO/N=C(/C(=O)N[C@@H]1C(=O)N2C(C(=O)OCOC(=O)C(C)(C)C)=C(C)CS[C@H]12)c1csc(N)n1`, the Potency result in [1], in assay [2], in assay [3], in assay [5], in assay [6] and in assay [19] was “inactive” in each case. Further, the Potency result in [7], in assay [20], in [9], in assay [12], in [13] and in assay [15] was “inactive” throughout. Besides, the Potency entry in [16], in [17] and in [18] was “inactive” throughout. The call in assay [8], in assay [10] and in assay [11] was inactive. For the same compound, the activity change, positive = activation in assay [14] is 4.91% [at 42.5 µM].

Consider `O=Cc1cccc([N+](=O)[O-])c1`, for which the Potency result in assay [1], in assay [2], in assay [3], in assay [5], in [6] and in assay [19] was “inactive” throughout. The Potency entry in assay [9], in assay [12], in [13], in assay [15], in [16] and in assay [17] was “inactive” in each case. Besides, the Potency result in assay [18] was “inactive”. Besides, the Potency in assay [7] is 24.2 µM (active). The outcome in [8], in [10] and in [11] was inactive. Besides, the activity change, positive = activation in assay [14] is -4.24%.

With `Cc1c(O)cccc1O`, the Potency entry in assay [1], in assay [2], in assay [3], in assay [4], in [5] and in assay [19] was “inactive” in each case. Also, the Potency result in assay [7], in assay [9], in assay [12], in [13], in assay [15] and in [16] was “inactive” each time. Further, the Potency entry in assay [17] is “inactive”. Moreover, the outcome in assay [8], in [10] and in assay [11] was inactive.

Values taken from PubChem BioAssay (Tox21).
